The source made the active and inactive calls.
system: XIP peptide (Xip251-270) binding; experiment: small-molecule binders of XIP peptide, primary screen, biochemical, small-molecule microarray, fluorescence 635/667 nm, 0.1 µg/mL protein (AID 1182); conditions: fluorescent protein binding, 635 nm, higher = more signal, called active from +8 up or from −8 down

Composite z-score, inactive:
CC[C@@H](c1ccccc1)n1c(=O)n2n(c1=O)[C@H]1[C@H](O)[C@@H]3O[C@@H]3C(=O)[C@H]1CC2 -0.144
CCOC(=O)[C@H](Cc1ccccc1)NC(=O)CCC1CC(OC(=O)NCc2cccc3ccccc23)CC2(CCCC(COC(=O)NCc3cccc(C(F)(F)F)c3)O2)O1 (stereo partly specified) 0.418
C[C@H]1Cc2c(COc3ccccc3)nc3c(c2CO1)CN(CCOc1ccccc1)CC3 -0.279
CCOC(=O)NN=C1C[C@@H](O)[C@@H](O)[C@@H]2[C@@H]3C(=O)N(c4cccc(Oc5ccccc5)c4)C(=O)[C@@H]3CC[C@@H]12 0.187
COc1cc(O)c(C(=O)C=Cc2ccc3c(c2)OCO3)c(OC)c1 -0.156
C=CC[C@@H]1C=C[C@H](ON=C2[C@H]3CCn4c(=O)n(-c5ccccc5)c(=O)n4[C@H]3[C@H](O)[C@@H]3O[C@H]23)[C@@H](CO)O1 0.372
C[C@@H](c1ccccc1)N1C(=O)[C@H]2[C@H]3[C@H](O)[C@H](O)CC(=NO[C@@H]4O[C@H](CO)[C@@H](O)[C@H](O)[C@H]4O)[C@@H]3CC[C@H]2C1=O -0.0769
CC(CCN1CCCc2nc(C)c(C)cc21)=NO[C@@H](C)c1cc(-c2c(C)cc(C)cc2C)no1 0.268
CC(=O)OC[C@H]1O[C@H](CCON=C2[C@H]3CCn4c(=O)n(-c5ccccc5)c(=O)n4[C@H]3[C@H](O)[C@@H]3O[C@H]23)C=C[C@@H]1OC(C)=O 0.149
CCN1C(=O)[C@H]2[C@H]3[C@H](O)[C@H](O)CC(=NO[C@@H](C)c4cn([C@H](CO)Cc5ccccc5)nn4)[C@@H]3CC[C@H]2C1=O 1.13
CO[C@H]1COC(=O)[C@@H](C)COC(=O)[C@@H](OCc2ccccc2)C=C[C@@H]1C 0.224
COc1ccc(C#C[C@@H]2C=C[C@H](OC(C)=O)[C@@H](COC(C)=O)O2)cc1 3.11
CC(C)=CCCC(C)=CCON=C1C[C@@H](O)[C@@H](O)[C@@H]2[C@@H]3C(=O)N(Cc4ccccc4)C(=O)[C@@H]3CC[C@@H]12 0.146
O=C1[C@H]2[C@H]3[C@H](O)[C@H](O)CC(=NOCc4ccccc4)[C@@H]3CC[C@H]2C(=O)N1Cc1ccc2c(c1)OCO2 0.135
CO[C@@H]1C=CCC(=O)N2CCC[C@H]2C(=O)OC[C@@H](C)C(=O)OC[C@H]1C 0.229
CC(C)=CCCC(C)=CCON=C1C[C@@H](O)[C@@H](O)[C@@H]2[C@@H]3C(=O)N(C(C)(C)C)C(=O)[C@@H]3CC[C@H]12 -0.007
COC(=O)[C@H](C)NC(=O)CCC1CC(OC(=O)NCCc2ccc(F)cc2)CC2(CCCC(COC(=O)NCc3cccc(C(F)(F)F)c3)O2)O1 (stereo partly specified) 0.64
CCC1=NOC(CCC2CC(OC(=O)NCc3cccc4c3OCO4)CC3(CCCC(COC(=O)NCCc4ccccc4OC)O3)O2)C1 (stereo unspecified) 1.87
CC(C)=CCCC(C)=CCON=C1C[C@@H](O)[C@@H](O)[C@@H]2[C@@H]3C(=O)N(C4CCCCC4)C(=O)[C@@H]3CC[C@@H]12 -0.318
COc1ccc(COC(=O)NN=C2C[C@@H](O)[C@@H](O)[C@@H]3[C@@H]4C(=O)N(C5CCCCC5)C(=O)[C@@H]4CC[C@H]23)cc1 -0.252
CC(CCN1CCCCc2nc(C)c(C)cc21)=NOC[C@@H](O)COCc1ccco1 2.22
CCN1C(=O)[C@H]2[C@H]3[C@H](O)[C@H](O)CC(=NOC[C@H]4O[C@H](c5ccccc5)C=C[C@@H]4Oc4ccc(OC)cc4)[C@@H]3CC[C@H]2C1=O 0.432
O=C(NN=C1C[C@@H](O)[C@@H](O)[C@@H]2[C@@H]3C(=O)N(C4CCCCC4)C(=O)[C@@H]3CC[C@H]12)OCc1ccccc1 -0.142
CCOC(=O)NN=C1C[C@@H](O)[C@@H](O)[C@@H]2[C@@H]3C(=O)N(Cc4ccccc4)C(=O)[C@@H]3CC[C@H]12 -0.405
CC(C)(C)N1C(=O)[C@H]2[C@H]3[C@H](O)[C@H](O)CC(=O)[C@H]3CC[C@H]2C1=O 0.596
C[C@@H]1CC[C@H]2C(=O)O[C@@H](Cc3ccccc3)CN2[C@H]1c1ccc(Br)cc1 0.128
CCOC(=O)NN=C1C[C@@H](O)[C@@H](O)[C@@H]2[C@@H]3C(=O)N(Cc4ccc5c(c4)OCO5)C(=O)[C@@H]3CC[C@H]12 2.21
CCN1C(=O)[C@H]2[C@H]3[C@H](O)[C@H](O)CC(=NNC(=O)OCc4ccc(OC)cc4)[C@@H]3CC[C@H]2C1=O 0.0729
COC(=O)[C@H]1[C@@H](O)[C@@]2(O)c3ccccc3O[C@@]2(c2ccccc2)[C@@H]1c1ccccc1 -0.759
COC(=O)[C@H](C)NC(=O)CCC1CC(OC(=O)NCc2ccc3c(c2)OCO3)CC2(CCCC(COC(=O)NCC3CCCCC3)O2)O1 (stereo partly specified) 0.655
CCOC(=O)[C@H](Cc1ccccc1)NC(=O)CCC1CC(OC(=O)NCc2cccc3ccccc23)CC2(CCCC(COC(=O)NCc3ccccc3)O2)O1 (stereo partly specified) 0.278
O=C1CCCC=C1C(O)CCCCBr (stereo unspecified) 0.26
COc1cccc([C@H]2Oc3ccc(OC)cc3C(=NOC[C@@H](O)COCc3ccco3)[C@@H]2O)c1 0.252
CO[C@@H]1COC(=O)[C@@H](C)NC(=O)CC=C[C@@H](C)[C@H](NS(=O)(=O)c2ccc(C)cc2)COC(=O)[C@H](C)NC(=O)CC=C[C@H]1C 0.199
CO[C@@H]1COC(=O)CC=C[C@@H](C)[C@@H]2C=C[C@H](O)[C@@H](COC(=O)CC=C[C@H]1C)O2 0.0592
CCOC(=O)[C@H](CC(C)C)NC(=O)CCC1CC(OC(=O)NCc2ccc3c(c2)OCO3)CC2(CCCC(COC(=O)NCCCN3CCCC3=O)O2)O1 (stereo partly specified) -0.228

From PubChem BioAssay
